Assay [1] in a line: phospholipid biosynthesis inhibitors in animal cells, primary screen, cell-based, LOPAC library, screen 4 (AID 1347384; call rule not given here). As to conditions: phospholipid biosynthesis inhibition screen, at 10 µM.
Assay [2] can be described thus: viability rescue of complex I mutant cybrids, primary screen, cell-based, galactose medium, ATP luminescence (AID 1645843;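 active means z-score of at least 1.8 in each of two replicates, scored against plate mean and spread of sample wells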;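 further: positive z means more ATP and so rescue of galactose-driven cybrid death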). Conditions: complex I mutant cybrid cells, 72 h, stronger effect = higher value.
A short description of assay [3]: LFS_MB_1R medulloblastoma cell growth inhibition, synergistic combos for chromothripsis tumors, cisplatin or BGB combos (AID 1671452).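 Further: cells exposed for 96 hours before readout.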 Conditions: LFS_MB_1R medulloblastoma cells, stronger effect = higher value.
A short description of assay [4]: CRL2098 osteosarcoma cell growth inhibition, synergistic combos for chromothripsis tumors, BGB or cisplatin IC20 combos (AID 1671454).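 Further: cells exposed for 96 h before readout; 0% = vehicle DMSO and 100% = killing by high DMSO.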 As to conditions: CRL2098 osteosarcoma cells, drug combinations, stronger effect = higher value.
A short description of assay [5]: HD-MB03 medulloblastoma cell growth inhibition, synergistic combos for chromothripsis tumors, BGB or cisplatin IC20 combos (AID 1671455; in the data active means inhibition above about 83%;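 further: 0% = vehicle DMSO and 100% = high DMSO as cytotoxic control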). Conditions: HD-MB03 medulloblastoma cells, stronger effect = higher value.
Assay [6] can be described thus: UWB1.289 ovarian carcinoma cell growth inhibition, synergistic combos for chromothripsis tumors, BGB or cisplatin combos (AID 1671456).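 Further: cells exposed to compound for four days; 0% = vehicle DMSO and 100% = killing by high DMSO.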 Conditions: UWB1.289 ovarian carcinoma cells, stronger effect = higher value.
A short description of assay [7]: LFS_MB_2R medulloblastoma cell growth inhibition, synergistic combos for chromothripsis tumors, cisplatin combos (AID 1671457).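 Further: cells exposed to compound for four days before readout.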 As to conditions: LFS_MB_2R medulloblastoma cells, stronger effect = higher value.
A short description of assay [8]: UWB1.289_BRCA1 ovarian cancer growth, cell-based, BGB or cisplatin combinations (AID 1671459). As to conditions: UWB1.289 BRCA1 ovarian carcinoma, drug combinations, stronger effect = higher value.
Assay [9] can be described thus: human astrocyte viability loss, single and combined drugs, cytotoxicity control for chromothriptic childhood tumor combination screen, cell-based, BGB or cisplatin IC20 combos (AID 1671460).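 Further: cells exposed to compounds for 96 hours before viability readout; 0% = vehicle and 100% = killing control.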 Conditions: Human astrocytes, drug combinations, stronger effect = higher value.
The nature of assay [10]: growth inhibition of CRL1545 osteosarcoma cells, cell-based, cisplatin and BGB IC20 combos (AID 1671464).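 Further: cells exposed to compound for 96 hours before readout; 0% = vehicle DMSO and 100% = high DMSO killing control.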 Conditions: stronger effect = higher value.
Assay [11] is described as follows: kinase inhibitors against Plasmodium liver-stage infection, cell-based, known kinase inhibitor set, luminescence, hepatoma host viability (AID 624392; call rule not given here;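 further: infected cells incubated roughly two days before readout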). As to conditions: Plasmodium liver stage in hepatoma cells, luciferase luminescence, concentration not given here; liver cell % of control: measured here: host liver cell viability; parasite % of control: stronger effect = lower value.

The subject of assay [12] is Hepatitis C virus NS3 helicase. Put plainly: HCV NS3 helicase inhibitors, primary screen, biochemical, fluorescence polarization, LOPAC1280 library (AID 687035; in the data active means inhibition above about 37%). Conditions: Purified HCV NS3 helicase, Cy5-dT15 ssDNA binding fluorescence polarization; stronger effect = higher value; concentration not given here. A general note: Fluorescence polarisation rises when a labelled molecule tumbles more slowly, as on binding a larger partner.

Assay [13] in a line: Cy5 fluorescence quenching or enhancement artefacts, artefact control for HCV NS3 helicase inhibitor project, biochemical, LOPAC1280 (AID 687037; call rule not given here). As to conditions: Cy5-DNA-NS3h complex fluorescence interference counterscreen. On the technique in general: Counterscreens check selectivity or assay interference.
Setting [14] is: measured here: combination with BGB IC40, at 0.05 µM.
Setting [15] is: measured here: combination with cisplatin, at 0.5 µM.
Where [16] appears, read: measured here: combination with cisplatin, at 5 µM.
Setting [17] is: measured here: combination with BGB at IC20, at 0.5 µM.
Where [18] appears, read: measured here: combination with cisplatin at IC20, at 0.5 µM.
Where [19] appears, read: measured here: combo with BGB at IC20, at 0.5 µM.
Where [20] appears, read: measured here: combo with cisplatin at IC20, at 0.5 µM.
Where [21] appears, read: measured here: inhibition with BGB combination, at 0.05 µM.
Where [22] appears, read: measured here: inhibition with cisplatin combination, at 0.05 µM.
Where [23] appears, read: BGB combination, concentration series, at 5 µM.
Where [24] appears, read: cisplatin combination, concentration series, at 5 µM.
Where [25] appears, read: measured here: combo with BGB IC20, at 0.5 µM.
Where [26] appears, read: measured here: combo with cisplatin IC20, at 0.5 µM.
The mark [27] stands for this setting: measured here: with BGB IC20 combination, at 0.5 µM.
Setting [28] is: measured here: with cisplatin IC20 combination, at 0.5 µM.

Several values for one entry are separate records, joined by “and”; a condition that tells them apart may be missing. Equal entries are not always repeated. Activity calls are given as the source filed them. Unless noted, no stated cut-off is given here; in the data, active means inhibition above about 80%; inactive means the rest.

For `CCOC(=O)N1CCN(/[N+]([O-])=N/Oc2ccc([N+](=O)[O-])cc2[N+](=O)[O-])CC1`, the outcome in [1] was inactive. Moreover, the z-score in assay [2] was -0.95 (inactive).

In general, inhibition refers to the drop in the measured response relative to a control, in per cent. Regarding `O=c1cc(N2CCOCC2)oc2c(-c3cccc4c3sc3ccccc34)cccc12`, the inhibition in assay [3] (at 0.5 µM) was -39.7% (inactive); in assay [3] (setting [14]) it was -46.9%; in [3] (setting [15]), -75.1%; in assay [3] (setting [16]) it was -3.55%; in [4] (at 0.5 µM), -62.4% (inactive); in assay [4] (setting [17]), -46.6%. Also, the inhibition in assay [4] (setting [18]) is -92%; in assay [5] (at 0.5 µM), 0.79% (inactive); in assay [5] (setting [19]), -1.46%; in assay [5] (setting [20]), 11.5%; in [6] (at 0.5 µM) it was -12.2% (inactive); in assay [6] (setting [21]) it was -24%. The inhibition in assay [6] (setting [22]) is -24.1%; in [7] (at 0.5 µM), -22.4% (inactive); in assay [7] (setting [15]), -18.6%; in assay [7] (setting [16]), -3.32%; in assay [8] (setting [23]) it was 44.6%; in assay [8] (at 0.5 µM), -11.7% (inactive). In addition, the inhibition in [8] (setting [24]) is 12.1%; in assay [9] (at 0.5 µM) it was 9.11% (inactive); in assay [9] (setting [25]), 7.86%; in assay [9] (setting [26]), 13%; in [10] (at 0.5 µM) it was 17.1% (inactive); in assay [10] (setting [27]), -25.4%. Besides, the inhibition is 37.3% in assay [10] (setting [28]); -18.4% in assay [10] (single agent, at 0.05 µM); -71.2% in assay [10] (single agent, at 5 µM).

Turning to `NC(=O)c1ccc(N(C(N)=O)c2c(F)cccc2F)nc1-c1ccc(F)cc1F`, in assay [11], the liver cell % of control was 98.2% and 93.2% and 92%; the parasite % of control was 55.7% (inactive) and 44.1% (inactive) and 51.8% (inactive).

As for `COc1cc2c(cc1OC)C1CC(=O)C(CC(C)C)CN1CC2` (configuration not stated), the inhibition in assay [12] was -3% (inactive). For the same compound, the fluorescence ratio (interference) in [13] was 1 (inactive). Moreover, the result in assay [1] was inactive. Besides, the z-score in assay [2] is 0.245 (inactive).

In the case of `Nc1ncnc2c1c(-c1cnc3[nH]ccc3c1)nn2C1CCCC1`, the inhibition in assay [3] (at 0.5 µM) is -19.1% (inactive); in [3] (setting [14]), -13.7%; in assay [3] (setting [15]), -26.5%; in assay [3] (setting [16]) it was 69.1%; in assay [4] (at 0.5 µM), 25.4% (inactive); in [4] (setting [17]) it was 3.06%. The inhibition was 36.8% in [4] (setting [18]); 28.9% (inactive) in assay [5] (at 0.5 µM); 13% in assay [5] (setting [19]); 41.5% in [5] (setting [20]); 28.7% (inactive) in assay [6] (at 0.5 µM); -4.92% in [6] (setting [21]). For the same compound, the inhibition is -7.06% in assay [6] (setting [22]); -21.4% (inactive) in assay [7] (at 0.5 µM); -27.2% in [7] (setting [15]); 59% in assay [7] (setting [16]); 98.9% in [8] (setting [23]); 22.9% (inactive) in assay [8] (at 0.5 µM). Further, the inhibition in assay [8] (setting [24]) is 106%; in assay [9] (at 0.5 µM), 53.4% (inactive); in [9] (setting [25]), 55.9%; in assay [9] (setting [26]), 46%; in assay [10] (at 0.5 µM) it was -8.52% (inactive); in [10] (setting [27]) it was -19%. The inhibition in assay [10] (setting [28]) is -4.93%; in assay [10] (single agent, at 0.05 µM) it was -24.4%; in [10] (single agent, at 5 µM), 98.2%.

Source of the values: PubChem BioAssay.
